Assay results from PubChem BioAssay (NCATS).
Inconclusive results are not listed. Entries that show only a call come without a potency. Activity calls are given as the source filed them. Unless noted, calls come from the whole dose curve; as a rule, active = well fitted curve in the direction sought with a large enough effect in the repeat runs; inconclusive = weak or mixed curves; inactive = no such curve, though single readings can be large; an effect the other way counts as inactive or inconclusive.

How the values were obtained:
[1] = Primary qHTS for small molecule stabilizers of the endoplasmic reticulum resident proteome: Secreted ER Calcium Modulated Protein (SERCaMP) assay (AID 1508630; active = well fitted curve in the direction sought with a large enough effect; an effect the other way counts as inactive or inconclusive)
Method in brief: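 GLuc-SERCaMP-expressing SH-SY5Y cells, pretreated 16 h with compound, are challenged with thapsigargin to empty ER calcium stores; after 4 h, coelenterazine is added directly to the medium and luminescence is imaged.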

[2] = A High-Content qHTS Against Drug Library for the Identification of Small Molecules that Inhibit DYT1 Early Onset Primary Dystonia-Associated Cell Pathology (AID 1645839; calls by dose curve; note: potency is the fitted concentration of half-maximal effect)
Method in brief: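 In this high-content image screen, delE TorsinA mislocalization in inducible Flp-In 293 cells is scored as %pathology, with cell count serving as the counterscreen. Compound exposure lasts 48 h under tetracycline induction in reduced-serum medium.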

[3] = biological target: Cytochrome P450 2D6 (Homo sapiens) (UniProt P10635); test: Cytochrome P450 family 2 subfamily D member 6 (CYP2D6) small molecule antagonists: luciferase biochemical (cell-free) qHTS assay (AID 1645840); note: nearly all actives have a fitted effect of over 55% in size; note: potency is the fitted concentration of half-maximal effect
Method in brief: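 P450-Glo luminescent screen: recombinant CYP2D6 enzyme–proluciferin substrate mix preincubated with compound 10 min at room temperature, then NADPH regeneration added for 1 h at room temperature. Detection reagent added for 20 min; luciferin light read as relative luminescence units.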

[4] = biological target: Cytochrome P450 2C9 (Homo sapiens) (UniProt P11712); test: Cytochrome P450 family 2 subfamily C member 9 (CYP2C9) small molecule antagonists: luciferase biochemical (cell-free) qHTS assay (AID 1645842); note: nearly all actives have a fitted effect of over 55% in size; note: potency is the fitted concentration of half-maximal effect
Method in brief: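 Luminescence, after 20 min with luciferin detection reagent, reflected CYP2C9 turnover during a 1 h NADPH-driven reaction at 37C. Enzyme-substrate mix contained 0.4% bovine serum albumin and was preincubated with compound 10 min at room temperature.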

[5] = Primary qHTS for inhibitors of nuclear receptor binding SET domain protein 2 (NSD2) in an isogenic RCH-ACV NSD2 p.E1099K mutant (9B) (AID 1645876; active = well fitted curve in the direction sought with a large enough effect; an effect the other way counts as inactive or inconclusive; note: nearly all actives have a fitted effect of over 70% in size; note: potency is the fitted concentration of half-maximal effect)

Chain of Cytochrome P450 2C9 (Homo sapiens) (P11712 whole entry, looked up): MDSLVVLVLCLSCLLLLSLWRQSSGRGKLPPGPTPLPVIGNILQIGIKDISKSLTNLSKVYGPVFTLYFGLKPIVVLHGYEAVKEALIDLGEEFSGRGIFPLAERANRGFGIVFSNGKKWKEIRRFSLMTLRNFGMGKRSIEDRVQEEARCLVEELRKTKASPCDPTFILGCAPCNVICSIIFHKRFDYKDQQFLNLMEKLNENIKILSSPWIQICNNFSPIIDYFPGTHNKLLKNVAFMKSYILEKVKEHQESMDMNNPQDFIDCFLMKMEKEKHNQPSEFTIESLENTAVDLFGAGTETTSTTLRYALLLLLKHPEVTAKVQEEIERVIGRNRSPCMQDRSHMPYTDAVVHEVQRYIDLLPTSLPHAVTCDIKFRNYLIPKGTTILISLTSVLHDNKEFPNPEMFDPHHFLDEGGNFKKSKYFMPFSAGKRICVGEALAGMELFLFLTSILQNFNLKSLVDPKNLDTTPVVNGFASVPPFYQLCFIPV
Chain of Cytochrome P450 2D6 (Homo sapiens) (P10635 whole entry, looked up): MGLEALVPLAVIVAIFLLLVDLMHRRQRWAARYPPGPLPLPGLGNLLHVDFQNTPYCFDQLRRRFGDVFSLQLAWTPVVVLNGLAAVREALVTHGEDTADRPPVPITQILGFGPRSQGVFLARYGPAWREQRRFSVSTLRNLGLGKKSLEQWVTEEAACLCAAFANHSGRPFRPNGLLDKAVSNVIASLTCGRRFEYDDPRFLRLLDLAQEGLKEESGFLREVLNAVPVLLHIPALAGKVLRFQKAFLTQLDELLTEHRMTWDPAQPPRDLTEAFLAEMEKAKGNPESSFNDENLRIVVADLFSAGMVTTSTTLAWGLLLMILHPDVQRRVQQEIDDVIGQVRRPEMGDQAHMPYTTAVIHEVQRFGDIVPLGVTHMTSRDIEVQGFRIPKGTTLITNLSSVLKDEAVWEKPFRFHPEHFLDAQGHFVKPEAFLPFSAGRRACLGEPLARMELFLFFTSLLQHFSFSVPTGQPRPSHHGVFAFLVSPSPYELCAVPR

| Structure (SMILES) | Potency [1] | Potency [2] | Potency [3] | Potency [4] | Potency [5] |
| --- | --- | --- | --- | --- | --- |
| CN(C)C(=O)Nc1ccc(Cl)c(Cl)c1 | inactive | inactive | inactive | inactive | inactive |
| CCN1/C(=C/C=C/c2sc3ccccc3[n+]2CC)Sc2ccccc21 | inactive | 11.2 µM (active) | 2.13 µM (active) | 9.52 µM (active) |  |
| Cc1cccc(C)c1NC(=O)CN1CCCCCC1 | inactive | inactive | 11 µM (active) | inactive | inactive |
| OCc1ccccn1 | inactive | inactive | inactive | inactive | inactive |
| COc1ccc(/C=N/NC(=O)c2ccncc2)cc1OC | inactive | inactive | 21.9 µM (active) | 12.3 µM (active) | inactive |
| CCCCC(CC)CN1CN(CC(CC)CCCC)CC(C)(N)C1 (stereo not drawn) | inactive | inactive | 0.219 µM (active) | inactive |  |
| NS(=O)(=O)c1ccc(Cl)c(S(N)(=O)=O)c1 | inactive | inactive | inactive | inactive | inactive |
| CO[C@]12C[C@@H](COC(=O)c3cncc(Br)c3)CN(C)[C@@H]1Cc1cn(C)c3cccc2c13 | inactive | inactive | 0.0155 µM (active) | inactive |  |
| Cc1nc(-c2ccc(Cl)cc2)oc1COC(C)(C)C(=O)O | inactive | inactive | inactive | inactive |  |
| NCCNc1cccc2ccccc12 | inactive | inactive | 7.76 µM (active) | 24.5 µM (active) |  |
| C[N+]1(C)CCC(=C(c2ccccc2)c2ccccc2)CC1 | inactive | inactive | 13.8 µM (active) | inactive |  |
| CC(=O)O[C@]1(C(C)=O)CC[C@H]2[C@@H]3C=C(C)C4=CC(=O)CC[C@]4(C)[C@H]3CC[C@@]21C | inactive | inactive | inactive | 12.3 µM (active) | inactive |
| CCN(CC)CCNC(=O)COc1ccc(OC)cc1 | inactive | inactive | 13.8 µM (active) | inactive | inactive |
| CCC1Nc2cc(Cl)c(S(N)(=O)=O)cc2S(=O)(=O)N1 (stereo not drawn) | inactive | inactive | inactive | inactive | inactive |
| OC1C(O)C(O)C(O)C(O)C1O (stereo not drawn) | inactive | inactive | inactive | inactive | inactive |
| Clc1cccc(C(c2ccc3nc[nH]c3c2)n2ccnc2)c1 (stereo not drawn) | inactive | inactive | 15.5 µM (active) | 7.76 µM (active) | inactive |

| Structure (SMILES) | Potency [1] | Potency [2] | Potency [3] | Potency [4] | Potency [5] |
| --- | --- | --- | --- | --- | --- |
| CCCCCCCC/C=C\CCCCCCCCN | inactive | inactive | 0.55 µM (active) | 19.5 µM (active) | inactive |
| CCN1CCCC(OC(=O)C(c2ccccc2)c2ccccc2)C1 (stereo not drawn) | inactive | inactive | 1.38 µM (active) | inactive |  |
| O=C(O)CCNC(=O)c1ccccc1 | inactive | inactive | inactive | inactive | inactive |
| COc1cc(C(=O)NCc2ccc(OCCN(C)C)cc2)cc(OC)c1OC | inactive | inactive | inactive | inactive | inactive |
| Cl/C(=C\n1cncn1)c1ccc(Cl)cc1Cl | inactive | inactive | 4.9 µM (active) | 11 µM (active) | inactive |
| O=C(Nc1cccc(C2=NCCN2)c1)Nc1cccc(C2=NCCN2)c1 | inactive | inactive | inactive | inactive | 10.3 µM (active) |
| COP(=O)(OC)OC(c1ccc(Cl)cc1)P(=O)(OC)OC (stereo not drawn) | inactive | inactive | inactive | inactive | inactive |
| OCCOCCN1CCN(C2=Nc3ccccc3Sc3ccccc32)CC1 | inactive | inactive | inactive | inactive | inactive |
| Cc1ncc(CO)c(C=O)c1O | inactive | inactive | inactive | inactive | inactive |
| O=C1C(CCS(=O)c2ccccc2)C(=O)N(c2ccccc2)N1c1ccccc1 (stereo not drawn) | inactive | inactive | inactive | 3.09 µM (active) |  |
| COc1ccc(S(=O)(=O)N2c3ccc(Cl)cc3[C@@](O)(c3ccccc3Cl)[C@H]2C(=O)N2CCC[C@@H]2C(N)=O)cc1OC | inactive | inactive | inactive | 15.5 µM (active) |  |
| C[C@H]1[C@H]2CC[C@H]3[C@@H]4CC=C5C[C@@H](N(C)C)CC[C@]5(C)[C@H]4CC[C@]23CN1C | inactive | inactive | inactive | inactive |  |
| N#C/C(=C1\SCC(c2ccccc2Cl)S1)n1ccnc1 (stereo not drawn) | inactive | inactive | 0.275 µM (active) | 1.55 µM (active) |  |
| Cc1cc(NS(=O)(=O)c2ccc(N)cc2)nc(C)n1 | inactive | inactive | inactive | inactive | inactive |
| CCC(C(=O)OCCOCCN(CC)CC)c1ccccc1 (stereo not drawn) | inactive | inactive | 11 µM (active) | inactive | inactive |
| OC[C@H]1O[C@@H](Oc2ccc(O)cc2)[C@H](O)[C@@H](O)[C@@H]1O | inactive | inactive | inactive | inactive |  |
